Experimental data taken from paper PMC5700166.
Changes are numbered by the printed parent chain.

Legend:
Test in all cases: protein-binding microarray (PBM); PBM: ~300 nM protein, 6 mM HEPES pH 7.8, 80 mM KCl, 0.5 mM EDTA, 0.5 mM EGTA, 6% glycerol, 35 ng/ul poly-dIdC, 1% milk, 1 h, room temperature; Ap Aiptasia and Nv Nematostella (sea anemones) / Co Capsaspora / Aq Amphimedon (sponge) / Dm Drosophila / Hu human; RHD is the Rel homology domain; high values mean tight binding
Conditions in all cases: dsDNA, one strand shown
[1] = target: T1, GST-Ap-NF-kB RHD (Exaiptasia pallida (Aiptasia), UniProt A0A913YAJ5 2-422)
T1 sequence: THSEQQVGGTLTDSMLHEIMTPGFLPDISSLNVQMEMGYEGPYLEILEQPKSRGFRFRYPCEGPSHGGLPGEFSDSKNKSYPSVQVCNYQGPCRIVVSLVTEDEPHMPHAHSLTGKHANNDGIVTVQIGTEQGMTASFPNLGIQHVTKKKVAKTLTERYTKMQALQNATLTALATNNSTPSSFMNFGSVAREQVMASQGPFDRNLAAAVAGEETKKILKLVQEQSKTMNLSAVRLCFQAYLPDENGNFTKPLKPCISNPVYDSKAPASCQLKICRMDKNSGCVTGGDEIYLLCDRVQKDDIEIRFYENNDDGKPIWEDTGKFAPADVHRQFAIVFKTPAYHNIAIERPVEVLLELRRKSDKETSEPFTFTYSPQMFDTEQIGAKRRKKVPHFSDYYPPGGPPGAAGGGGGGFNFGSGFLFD

[2] = target: T2, GST-Nv-NF-kB (Cys allele) (Nematostella vectensis, UniProt E5G601 2-411)
T2 sequence: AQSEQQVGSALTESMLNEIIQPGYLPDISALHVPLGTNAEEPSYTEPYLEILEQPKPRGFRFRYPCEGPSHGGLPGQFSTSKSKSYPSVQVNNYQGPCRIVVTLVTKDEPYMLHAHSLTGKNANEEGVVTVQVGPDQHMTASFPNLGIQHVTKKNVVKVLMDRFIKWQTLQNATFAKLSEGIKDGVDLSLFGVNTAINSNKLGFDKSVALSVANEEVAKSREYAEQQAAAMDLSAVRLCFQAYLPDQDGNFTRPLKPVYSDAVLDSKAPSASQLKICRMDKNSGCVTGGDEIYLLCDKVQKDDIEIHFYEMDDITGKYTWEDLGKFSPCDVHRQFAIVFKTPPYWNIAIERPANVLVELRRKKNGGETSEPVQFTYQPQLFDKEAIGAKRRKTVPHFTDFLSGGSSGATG

[3] = target: T3, GST-Nv-NF-kB (Ser allele) (Nematostella vectensis, UniProt A7UNT2 2-411)
T3 sequence: T2 sequence with Q21R, C66S, S207N, E215Q, V217A, E225K, A268E, D399E

[4] = target: T4, GST-Co-NF-kB (Capsaspora owczarzaki, UniProt F1ARL5 200-546)
T4 sequence: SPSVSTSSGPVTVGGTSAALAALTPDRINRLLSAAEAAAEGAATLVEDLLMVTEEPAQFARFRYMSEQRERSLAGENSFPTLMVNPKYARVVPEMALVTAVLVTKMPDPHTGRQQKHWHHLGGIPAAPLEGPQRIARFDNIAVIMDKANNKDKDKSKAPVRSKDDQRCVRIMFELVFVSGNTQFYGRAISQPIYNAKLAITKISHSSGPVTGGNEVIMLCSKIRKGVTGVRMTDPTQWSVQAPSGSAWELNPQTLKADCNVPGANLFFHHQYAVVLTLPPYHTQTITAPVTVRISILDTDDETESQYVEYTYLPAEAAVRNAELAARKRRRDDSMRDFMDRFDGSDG

[5] = target: T5, GST-Dm-Relish (Drosophila melanogaster, UniProt Q94527 99-473)
T5 sequence: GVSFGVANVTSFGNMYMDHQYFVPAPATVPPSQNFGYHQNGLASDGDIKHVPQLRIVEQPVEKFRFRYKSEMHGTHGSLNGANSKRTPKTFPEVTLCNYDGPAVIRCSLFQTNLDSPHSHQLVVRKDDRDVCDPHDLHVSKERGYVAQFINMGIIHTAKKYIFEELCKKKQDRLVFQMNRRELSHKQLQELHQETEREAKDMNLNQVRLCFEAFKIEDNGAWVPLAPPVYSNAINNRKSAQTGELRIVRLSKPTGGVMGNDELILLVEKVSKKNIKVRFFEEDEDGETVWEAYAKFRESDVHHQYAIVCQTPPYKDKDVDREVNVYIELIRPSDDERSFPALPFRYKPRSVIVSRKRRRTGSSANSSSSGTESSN

[6] = target: T6, GST-Aq-NF-kB (Amphimedon queenslandica, UniProt A9Y5G7 2-389)
T6 sequence: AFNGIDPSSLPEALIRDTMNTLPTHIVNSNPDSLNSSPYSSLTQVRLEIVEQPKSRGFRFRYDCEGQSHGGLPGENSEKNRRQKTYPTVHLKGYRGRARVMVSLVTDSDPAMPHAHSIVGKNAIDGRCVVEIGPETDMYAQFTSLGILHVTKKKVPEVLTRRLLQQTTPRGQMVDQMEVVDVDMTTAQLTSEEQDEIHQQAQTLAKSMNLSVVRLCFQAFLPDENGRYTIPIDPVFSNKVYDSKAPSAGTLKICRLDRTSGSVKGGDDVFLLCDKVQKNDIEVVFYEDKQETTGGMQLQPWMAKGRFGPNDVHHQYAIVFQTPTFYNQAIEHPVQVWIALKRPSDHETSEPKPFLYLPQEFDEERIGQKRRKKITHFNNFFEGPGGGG

[7] = target: GST-Hu-p50 (Homo sapiens, UniProt P19838 7-356)
Chain of GST-Hu-p50 (P19838 7-356): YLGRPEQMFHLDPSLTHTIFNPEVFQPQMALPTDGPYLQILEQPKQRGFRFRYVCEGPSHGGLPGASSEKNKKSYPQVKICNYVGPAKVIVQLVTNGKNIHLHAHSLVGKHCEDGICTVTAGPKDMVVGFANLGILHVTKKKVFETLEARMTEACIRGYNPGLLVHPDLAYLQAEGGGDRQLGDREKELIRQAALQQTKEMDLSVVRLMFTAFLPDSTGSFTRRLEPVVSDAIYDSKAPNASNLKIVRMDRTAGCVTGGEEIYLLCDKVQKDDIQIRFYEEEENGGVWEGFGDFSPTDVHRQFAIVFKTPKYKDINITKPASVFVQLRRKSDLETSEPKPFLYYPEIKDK

Row | Sequence | binding signal [1] | binding signal [2] | binding signal [3] | binding signal [4] | binding signal [5] | binding signal [6] | binding signal [7]
1 | CCGATTAACATCAAAATCCCAGTTGATGTTAATCGGGTCTTGATTCGCTTGACGCTGCTG | 1.67 z-score | 1.47 z-score | 1.74 z-score | 1.27 z-score | 5.96 z-score | 1.75 z-score | 1.82 z-score
2 | CCGATTAACATCACCCGTTCCCCTGATGTTAATCGGGTCTTGATTCGCTTGACGCTGCTG | 5.61 z-score | 4.83 z-score | 6.11 z-score | 4.75 z-score | 1.99 z-score | 3.78 z-score | 3.85 z-score
3 | CCGATTAACATCAGGGACTTTTATGATGTTAATCGGGTCTTGATTCGCTTGACGCTGCTG | 7.76 z-score | 9.97 z-score | 9.79 z-score | 1.97 z-score | 8.37 z-score | 7.89 z-score | 6.59 z-score
4 | CCGATTAACATCAATAACCCCCATGATGTTAATCGGGTCTTGATTCGCTTGACGCTGCTG | 5.5 z-score | 4.47 z-score | 4.38 z-score | 2.27 z-score | 5.69 z-score | 4.84 z-score | 5.31 z-score
5 | CCGATTAACATCAAGAAGTCCCCTGATGTTAATCGGGTCTTGATTCGCTTGACGCTGCTG | 7.72 z-score | 7.86 z-score | 7.55 z-score | 3.14 z-score | 7.58 z-score | 6.79 z-score | 6.73 z-score
6 | CCGATTAACATCAAGACTTTCCCTGATGTTAATCGGGTCTTGATTCGCTTGACGCTGCTG | 4.06 z-score | 5.48 z-score | 5.59 z-score | 2.92 z-score | 2.82 z-score | 6.09 z-score | 4.12 z-score
7 | CCGATTAACATCAAATCCCCCCATGATGTTAATCGGGTCTTGATTCGCTTGACGCTGCTG | 7.89 z-score | 6.31 z-score | 6.65 z-score | 7.39 z-score | 7.66 z-score | 6.36 z-score | 6.55 z-score
8 | CCGATTAACATCAAATTCCCGGGTGATGTTAATCGGGTCTTGATTCGCTTGACGCTGCTG | 3.33 z-score | 3.9 z-score | 3.88 z-score | 4.43 z-score | 3.94 z-score | 3.13 z-score | 3.85 z-score
9 | CCGATTAACATCAGGGGAACCACTGATGTTAATCGGGTCTTGATTCGCTTGACGCTGCTG | 7.59 z-score | 6.92 z-score | 7.26 z-score | 5.2 z-score | 10.4 z-score | 7.58 z-score | 5.33 z-score
10 | CCGATTAACATCAAATTCCCATGTGATGTTAATCGGGTCTTGATTCGCTTGACGCTGCTG | 2.41 z-score | 4.08 z-score | 4.15 z-score | 1.96 z-score | 3.99 z-score | 2.58 z-score | 3.09 z-score
11 | CCGATTAACATCATTAGGGGAAGTGATGTTAATCGGGTCTTGATTCGCTTGACGCTGCTG | 4.61 z-score | 5.4 z-score | 7.61 z-score | 3.41 z-score | 2.36 z-score | 4.57 z-score | 5.39 z-score
12 | CCGATTAACATCAAGGGAAATTCTGATGTTAATCGGGTCTTGATTCGCTTGACGCTGCTG | 5.74 z-score | 8.12 z-score | 7.46 z-score | 4.57 z-score | 3.68 z-score | 6.88 z-score | 5.4 z-score
